Assay results as given in PubChem BioAssay AID1159580 (chemical genetic matrix, 2015).
Hit rate of the full screen: of about 5,500 compounds, about 2,000 (36%) were called active. Inconclusive results (about 18%) are left out. Rule as the data show it: active = normalized growth mostly below about 0.91 (no sharp cut-off); inconclusive = no clear call, values can overlap the other calls; inactive = mostly above about 0.92. The list shows a part of the results.

Assay: chemical genetic growth profiling, strain panel (AID 1159580);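 also: tested at 20 µM; growth read once vehicle control cultures reached saturation at 30 °C; 1 = growth at the plate median or of vehicle wells; lower values mean less growth of the strain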
Settings: growth OD

Measured: normalized growth

C[C@@H]1O[C@@H](O[C@H]2[C@@H](Oc3cc(O)c4c(c3)O[C@H](c3ccc(O)cc3)CC4=O)O[C@H](CO)[C@@H](O)[C@@H]2O)[C@H](O)[C@H](O)[C@H]1O
inactive: S. cerevisiae deletion strains, locus YJR075W, strain HOC1, stronger effect = lower value 0.996 | S. cerevisiae deletion strains, locus YKL009W, strain mrt4, stronger effect = lower value 0.997 | S. cerevisiae deletion strains, locus YKL068W, stronger effect = lower value 1 | S. cerevisiae deletion strains, locus YKL085W, strain MDH1 (second series), stronger effect = lower value 0.996 | S. cerevisiae deletion strains, locus YKL085W, strain MDH1, stronger effect = lower value 0.996 | S. cerevisiae deletion strains, locus YKL160W, strain elf1, stronger effect = lower value 0.971 | S. cerevisiae deletion strains, locus YKL190W, strain CNB1, stronger effect = lower value 1 | S. cerevisiae deletion strains, locus YKR001C, strain vps1, stronger effect = lower value 1.01 | S. cerevisiae deletion strains, locus YKR026C, strain gcn3, stronger effect = lower value 0.996 | S. cerevisiae deletion strains, locus YKR091W, strain srl3, stronger effect = lower value 0.969 | S. cerevisiae deletion strains, locus YLL001W, strain dnm1, stronger effect = lower value 0.952 | S. cerevisiae deletion strains, locus YLL026W, stronger effect = lower value 0.974 | S. cerevisiae deletion strains, locus YLL041C, strain sdh2, stronger effect = lower value 0.983 | S. cerevisiae deletion strains, locus YLR027C, strain aat2, stronger effect = lower value 0.967 | S. cerevisiae deletion strains, locus YLR039C, strain RIC1, stronger effect = lower value 0.97 | S. cerevisiae deletion strains, locus YLR058C, strain SHM2, stronger effect = lower value 0.977 | S. cerevisiae deletion strains, locus YLR102C, strain apc9, stronger effect = lower value 1 | S. cerevisiae deletion strains, locus YLR113W, strain HOG1, stronger effect = lower value 0.969 | S. cerevisiae deletion strains, locus YLR221C, strain rsa3, stronger effect = lower value 0.957 | S. cerevisiae deletion strains, locus YLR258W, strain gsy2, stronger effect = lower value 0.981 | S. cerevisiae deletion strains, locus YLR262C, strain YPT6 (second series), stronger effect = lower value 0.979 | S. cerevisiae deletion strains, locus YLR262C, strain YPT6, stronger effect = lower value 0.969 | S. cerevisiae deletion strains, locus YLR268W, strain sec22, stronger effect = lower value 1.01 | S. cerevisiae deletion strains, locus YLR320W, strain mms22, stronger effect = lower value 0.969 | S. cerevisiae deletion strains, locus YLR330W, strain CHS5, stronger effect = lower value 0.99 | S. cerevisiae deletion strains, locus YLR342W, strain FKS1 (second series), stronger effect = lower value 1.03 | S. cerevisiae deletion strains, locus YLR342W, strain FKS1, stronger effect = lower value 0.98 | S. cerevisiae deletion strains, locus YLR357W, strain rsc2, stronger effect = lower value 0.956 | S. cerevisiae deletion strains, locus YLR370C, strain arc18, stronger effect = lower value 0.981 | S. cerevisiae deletion strains, locus YLR371W, strain rom2, stronger effect = lower value 0.997 | S. cerevisiae deletion strains, locus YLR384C, strain iki3, stronger effect = lower value 0.963 | S. cerevisiae deletion strains, locus YLR418C, strain cdc73, stronger effect = lower value 1.03 | S. cerevisiae deletion strains, locus YML016C, strain PPZ1, stronger effect = lower value 0.984 | S. cerevisiae deletion strains, locus YML032C, strain rad52, stronger effect = lower value 0.996 | S. cerevisiae deletion strains, locus YML120C, strain ndi1, stronger effect = lower value 0.953 | S. cerevisiae deletion strains, locus YML124C, strain tub3, stronger effect = lower value 0.993 | S. cerevisiae deletion strains, locus YMR058W, strain fet3, stronger effect = lower value 0.972 | S. cerevisiae deletion strains, locus YMR078C, strain ctf18, stronger effect = lower value 0.993 | S. cerevisiae deletion strains, locus YMR125W, strain sto1, stronger effect = lower value 0.941 | S. cerevisiae deletion strains, locus YMR129W, stronger effect = lower value 0.974 | S. cerevisiae deletion strains, locus YMR205C, strain PFK2, stronger effect = lower value 0.962 | S. cerevisiae deletion strains, locus YMR223W, strain ubp8, stronger effect = lower value 0.991 | S. cerevisiae deletion strains, locus YMR231W, strain pep5, stronger effect = lower value 0.983 | S. cerevisiae deletion strains, locus YMR263W, strain SAP30, stronger effect = lower value 0.987 | S. cerevisiae deletion strains, locus YMR307W, strain GAS1, stronger effect = lower value 1.04 | S. cerevisiae deletion strains, locus YNL067W, strain RPL9B, stronger effect = lower value 1 | S. cerevisiae deletion strains, locus YNL071W, strain lat1, stronger effect = lower value 0.979 | S. cerevisiae deletion strains, locus YNL128W, strain TEP1, stronger effect = lower value 0.975 | S. cerevisiae deletion strains, locus YNL153C, strain GIM3, stronger effect = lower value 0.981 | S. cerevisiae deletion strains, locus YNL183C, strain NPR1, stronger effect = lower value 0.92 | S. cerevisiae deletion strains, locus YNL209W, strain ssb2, stronger effect = lower value 0.971 | S. cerevisiae deletion strains, locus YNL233W, strain BNI4, stronger effect = lower value 0.991 | S. cerevisiae deletion strains, locus YNL248C, strain rpa49, stronger effect = lower value 0.977 | S. cerevisiae deletion strains, locus YNL250W, strain rad50, stronger effect = lower value 0.982 | S. cerevisiae deletion strains, locus YNL271C, strain bni1, stronger effect = lower value 0.999 | S. cerevisiae deletion strains, locus YNL298W, strain CLA4, stronger effect = lower value 1 | S. cerevisiae deletion strains, locus YNL307C, strain MCK1, stronger effect = lower value 1 | S. cerevisiae deletion strains, locus YNL322C, strain KRE1 (second series), stronger effect = lower value 0.951 | S. cerevisiae deletion strains, locus YNL322C, strain KRE1, stronger effect = lower value 0.987 | S. cerevisiae deletion strains, locus YNR049C, strain mso1, stronger effect = lower value 0.961 | S. cerevisiae deletion strains, locus YNR052C, strain pop2, stronger effect = lower value 0.998 | S. cerevisiae deletion strains, locus YOL006C, strain TOP1, stronger effect = lower value 0.962 | S. cerevisiae deletion strains, locus YOL012C, strain htz1 1.14 | S. cerevisiae deletion strains, locus YOL147C, strain pex11, stronger effect = lower value 1 | S. cerevisiae deletion strains, locus YOR001W, strain rrp6, stronger effect = lower value 0.998 | S. cerevisiae deletion strains, locus YOR061W, strain CKA2, stronger effect = lower value 0.967 | S. cerevisiae deletion strains, locus YOR069W, strain VPS5, stronger effect = lower value 0.99 | S. cerevisiae deletion strains, locus YOR070C, strain gyp1, stronger effect = lower value 0.981 | S. cerevisiae deletion strains, locus YOR080W, strain dia2, stronger effect = lower value 0.967 | S. cerevisiae deletion strains, locus YOR083W, strain WHI5, stronger effect = lower value 0.947 | S. cerevisiae deletion strains, locus YOR106W, strain vam3, stronger effect = lower value 0.954 | S. cerevisiae deletion strains, locus YOR136W, strain idh2, stronger effect = lower value 0.999 | S. cerevisiae deletion strains, locus YOR144C, strain elg1, stronger effect = lower value 1 | S. cerevisiae deletion strains, locus YOR184W, strain ser1, stronger effect = lower value 0.991 | S. cerevisiae deletion strains, locus YOR231W, strain MKK1, stronger effect = lower value 0.98 | S. cerevisiae deletion strains, locus YOR265W, strain rbl2, stronger effect = lower value 0.983 | S. cerevisiae deletion strains, locus YOR270C, strain vph1, stronger effect = lower value 0.915 | S. cerevisiae deletion strains, locus YOR290C, strain snf2, stronger effect = lower value 0.919 | S. cerevisiae deletion strains, locus YOR316C, strain cot1, stronger effect = lower value 0.992 | S. cerevisiae deletion strains, locus YPL051W, strain arl3, stronger effect = lower value 0.987 | S. cerevisiae deletion strains, locus YPL055C, strain LGE1, stronger effect = lower value 0.973 | S. cerevisiae deletion strains, locus YPL078C, strain atp4, stronger effect = lower value 0.968 | S. cerevisiae deletion strains, locus YPL106C, strain sse1, stronger effect = lower value 0.942 | S. cerevisiae deletion strains, locus YPL240C, strain hsp82, stronger effect = lower value 0.973 | S. cerevisiae deletion strains, locus YPL241C, strain CIN2, stronger effect = lower value 0.991 | S. cerevisiae deletion strains, locus YPL256C, strain CLN2, stronger effect = lower value 0.998 | S. cerevisiae deletion strains, locus YPR119W, strain clb2, stronger effect = lower value 1 | S. cerevisiae deletion strains, locus YPR141C, strain kar3, stronger effect = lower value 0.992 | S. cerevisiae deletion strains, locus YPR163C, strain tif3, stronger effect = lower value 1 | S. cerevisiae deletion strains, locus YPR167C, strain met16, stronger effect = lower value 0.998 | S. cerevisiae deletion strains, strain wtn01, stronger effect = lower value 0.997 | S. cerevisiae strains, strain wild type, stronger effect = lower value 0.98
